Records with an inconclusive call do not appear. Active and inactive are the calls of the source. Calls come from the whole dose curve; as a rule, active = well fitted curve in the direction sought with a large enough effect in the repeat runs; inconclusive = weak or mixed curves; inactive = no such curve, though single readings can be large; an effect the other way counts as inactive or inconclusive.
Assays:
[1] = A CellTox Green Cytotoxicity Assay to monitor cytotoxicity in HEK293 cells - 40 hour (AID 1224871); note: nearly all actives have a fitted effect of over 45% in size
Method in brief: (§1)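 Nonlytic real-time cytotoxicity: HEK293 + CellTox Green reagent plated, 5 h preincubation, pintool compound addition (23 nL in DMSO), 37 C for 40 h, fluorescence measured at successive time points.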

[2] = qHTS RealTime-Glo MT Cell Viability Assay in HEK293 cells - 16 hour (AID 1224872); note: top concentration of the series differs between compounds; nearly all actives have a fitted effect of over 50% in size
Method in brief: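 Tox21 10K qHTS, HEK293, 600 cells/well, RealTime-Glo reagent co-dispensed with cells; 5 h preincubation, compound by pintool, 37 C, luminescence at 0–40 h.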

[3] = qHTS RealTime-Glo MT Cell Viability Assay in HepG2 cells - 8 hour (AID 1224873); note: nearly all actives have a fitted effect of over 55% in size
Method in brief: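 Real-time viability: cells seeded at 600 per well together with NanoLuc and cell-permeant prosubstrate, compounds added after 5 h incubation. Luminescence tracked at 0, 8, 16, 24, 32 and 40 h of exposure.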

[4] = qHTS RealTime-Glo MT Cell Viability Assay in HEK293 cells - 40 hour (AID 1224874); conditions: RealTime-Glo luminescence; max response: stronger effect = lower value; note: nearly all actives have a fitted effect of over 50% in size
Method in brief: (§2)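 Cells were seeded together with NanoLuc luciferase and a prosubstrate that viable cells reduce to a luciferase substrate. After a 5 h incubation at 37 C/5% CO2, compounds were added and luminescence was measured repeatedly during 40 h of treatment.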

[5] = A CellTox Green Cytotoxicity Assay to monitor cytotoxicity in HEK293 cells - 24 hour (AID 1224875); note: series mostly up to about 77 µM; nearly all actives have a fitted effect of over 45% in size
Method in brief: as §1

[6] = A CellTox Green Cytotoxicity Assay to monitor cytotoxicity in HepG2 cells - 16 hour (AID 1224876); note: nearly all actives have a fitted effect of over 45% in size
Method in brief: (§3)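 Read-out is fluorescence of a cyanine dye excluded from live cells that stains DNA of dead HepG2 cells, with signal proportional to cytotoxicity. Plates were read at 0, 8, 16, 24, 32 and 40 h after compound addition.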

[7] = qHTS RealTime-Glo MT Cell Viability Assay in HepG2 cells - 32 hour (AID 1224877); note: nearly all actives have a fitted effect of over 55% in size
Method in brief: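 Cells + NanoLuc/prosubstrate dispensed (600 cells/well) → 5 h at 37 C/5% CO2 → compounds in DMSO transferred → 40 h incubation at 37 C, luminescence read at 0, 8, 16, 24, 32, 40 h.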

[8] = A CellTox Green Cytotoxicity Assay to monitor cytotoxicity in HepG2 cells - 24 hour (AID 1224878); note: nearly all actives have a fitted effect of over 45% in size
Method in brief: as §3

[9] = qHTS RealTime-Glo MT Cell Viability Assay in HEK293 cells - 0 hour (AID 1224880)
Method in brief: as §2

[10] = A CellTox Green Cytotoxicity Assay to monitor cytotoxicity in HepG2 cells - 40 hour (AID 1224879); note: nearly all actives have a fitted effect of over 40% in size
Method in brief: as §3
% is set by controls: 0 for no effect and ±100 for the full control effect.

Nc1ccn([C@@H]2O[C@H](CO)[C@@H](O)[C@@H]2O)c(=O)n1
inactive: Potency [1] | Potency [2] | outcome [3] | max response [4] 6.05% | outcome [5] | outcome [6] | Potency [7] | outcome [8] | Potency [9]

CCOC(=O)CCC(=O)OCC
inactive: Potency [1] | Potency [2] | outcome [3] | max response [4] 3.67% | outcome [5] | outcome [6] | Potency [7] | Potency [10] | Potency [9]

Nc1ccncc1N
inactive: Potency [1] | Potency [2] | outcome [3] | max response [4] 13% | outcome [5] | outcome [6] | Potency [7] | Potency [10] | Potency [9]

CCCCCCCCN1CCCC1=O
inactive: Potency [1] | Potency [2] | outcome [3] | max response [4] -3.59% | outcome [5] | outcome [6] | Potency [7] | Potency [10] | Potency [9]

CCCCOCCOC(=O)COc1cc(Cl)c(Cl)cc1Cl
inactive: Potency [1] | Potency [2] | outcome [3] | max response [4] 4.7% | outcome [5] | outcome [6] | Potency [7] | Potency [10] | Potency [9]

CCOc1c(N2CCOCC2)cnn(C)c1=O
inactive: Potency [1] | Potency [2] | outcome [3] | max response [4] 3.38% | outcome [5] | outcome [6] | Potency [7] | Potency [10] | Potency [9]

O=C(O)Cc1csc(-c2ccc(Cl)cc2)n1
inactive: Potency [1] | Potency [2] | outcome [3] | max response [4] 1.2% | outcome [5] | outcome [6] | Potency [7] | Potency [10] | Potency [9]

Cc1coc2ccccc2c1=O
inactive: Potency [1] | Potency [2] | outcome [3] | max response [4] -0.146% | outcome [5] | outcome [6] | Potency [7] | outcome [8] | Potency [9]

CC(C)[C@H]1CC[C@@H](C)CC1=O
inactive: Potency [1] | Potency [2] | outcome [3] | max response [4] -1.73% | outcome [5] | outcome [6] | Potency [7] | Potency [10] | Potency [9]

CN1CCN(c2cc3c(nn2)Oc2ccccc2N3C)CC1
inactive: cytotoxicity increase [1] -14.2% [at 15.8 µM] | activity change, negative = cytotoxicity [2] 0.378% [at 15.8 µM] | viability change, negative = cytotoxic [3] -9.11% [at 15.8 µM] | max response [4] -0.461% | activity change [5] -12.9% [at 15.8 µM] | cytotoxicity increase [6] -0.721% [at 15.8 µM] | activity change, negative = cytotoxic [7] 3.07% [at 15.8 µM] | cytotoxicity [8] -2.46% [at 15.8 µM] | activity change, negative = cytotoxicity [9] -0.369% [at 15.8 µM]

CC(=O)N1C[C@H](O)C[C@H]1C(=O)O
inactive: Potency [1] | Potency [2] | outcome [3] | max response [4] 6.07% | outcome [5] | outcome [6] | Potency [7] | Potency [10] | Potency [9]

CN(C)C(=O)Oc1ccc[n+](C)c1
inactive: Potency [1] | Potency [2] | outcome [3] | max response [4] 5.97% | outcome [5] | outcome [6] | Potency [7] | outcome [8] | Potency [9]

CCCOC(=O)CC
inactive: Potency [1] | Potency [2] | outcome [3] | max response [4] 8.31% | outcome [5] | outcome [6] | Potency [7] | Potency [10] | Potency [9]

O=C1NC(=O)C2CC=CCC12 (stereo not given)
inactive: Potency [1] | Potency [2] | outcome [3] | max response [4] 11.2% | outcome [5] | outcome [6] | Potency [7] | Potency [10] | Potency [9]

NC(=O)N[C@@H](CCC(=O)O)C(=O)O
inactive: Potency [1] | Potency [2] | outcome [3] | max response [4] 5.25% | outcome [5] | outcome [6] | Potency [7] | Potency [10] | Potency [9]

COc1cc(C(=O)OC(COCCC(C)C)CN2CCOCC2)cc(OC)c1OC (stereo not given)
inactive: Potency [1] | Potency [2] | outcome [3] | max response [4] -2.35% | outcome [5] | outcome [6] | Potency [7] | Potency [10] | Potency [9]

CC(C)CCCO
inactive: Potency [1] | Potency [2] | outcome [3] | max response [4] 9.91% | outcome [5] | outcome [6] | Potency [7] | outcome [8] | Potency [9]

CCCCOCCOC(=O)CCCCCCCCC(=O)OCCOCCCC
inactive: Potency [1] | Potency [2] | outcome [3] | max response [4] 7.25% | outcome [5] | outcome [6] | Potency [7] | Potency [10] | Potency [9]

NC(N)=NCCN1CCCCCCC1
inactive: cytotoxicity increase [1] 1.15% [at 0.29 µM] | activity change, negative = cytotoxicity [2] -1.96% [at 0.29 µM] | viability change, negative = cytotoxic [3] 0.369% [at 0.29 µM] | max response [4] -2.62% | activity change [5] 3.96% [at 0.29 µM] | cytotoxicity increase [6] -11.2% [at 0.29 µM] | activity change, negative = cytotoxic [7] 0.55% [at 0.29 µM] | cytotoxicity increase [10] -13% [at 0.29 µM] | activity change, negative = cytotoxicity [9] -7.81% [at 0.29 µM]

CCCCCCCCCCOc1cc2c(=O)c(C(=O)OCC)c[nH]c2cc1OCC
inactive: cytotoxicity increase [1] 0.78% [at 6.97 µM] | activity change, negative = cytotoxicity [2] -0.329% [at 6.97 µM] | viability change, negative = cytotoxic [3] 8.14% [at 6.97 µM] | max response [4] 4.14% | activity change [5] 2.15% [at 6.97 µM] | cytotoxicity increase [6] 1.94% [at 6.97 µM] | activity change, negative = cytotoxic [7] 0.806% [at 6.97 µM] | cytotoxicity increase [10] -5.64% [at 6.97 µM] | activity change, negative = cytotoxicity [9] -0.96% [at 6.97 µM]

CCCCCCCCCCCCSC
inactive: Potency [1] | Potency [2] | outcome [3] | max response [4] 0.729% | outcome [5] | outcome [6] | Potency [7] | Potency [10] | Potency [9]

CCOCC(C)O (stereo not given)
inactive: Potency [1] | Potency [2] | outcome [3] | max response [4] -1.56% | outcome [5] | outcome [6] | Potency [7] | Potency [10] | Potency [9]

c1ccc2sc(SN3CCOCC3)nc2c1
inactive: Potency [1] | Potency [2] | outcome [3] | max response [4] 4.29% | outcome [5] | outcome [6] | Potency [7] | outcome [8] | Potency [9]

CCOC(=O)C(=O)CCCCCCl
inactive: Potency [1] | Potency [2] | outcome [3] | max response [4] 4.01% | outcome [5] | outcome [6] | Potency [7] | Potency [10] | Potency [9]

CCOC(=O)OC(C)OC1=C(C(=O)Nc2ccccn2)N(C)S(=O)(=O)c2ccccc21 (stereo not given)
inactive: Potency [1] | Potency [2] | outcome [3] | max response [4] 1.81% | outcome [5] | outcome [6] | Potency [7] | outcome [8] | Potency [9]

NCCCC(N)(C(=O)O)C(F)F (stereo not given)
inactive: Potency [1] | Potency [2] | outcome [3] | max response [4] 0.24% | outcome [5] | outcome [6] | Potency [7] | outcome [8] | Potency [9]

CCC(C)(CN(C)C)OC(=O)c1ccccc1 (stereo not given)
inactive: Potency [1] | Potency [2] | outcome [3] | max response [4] 12.1% | outcome [5] | outcome [6] | Potency [7] | Potency [10] | Potency [9]

CC[N+](CC)(CC(=O)Nc1c(C)cccc1C)Cc1ccccc1 (tested in a mixture with another compound)
inactive: Potency [1] | Potency [2] | outcome [3] | max response [4] -5.24% | outcome [5] | outcome [6] | Potency [7] | Potency [10] | Potency [9]

CC(=O)Nc1ccc(OCC(O)CNC(C)C)cc1 (stereo not given)
inactive: Potency [1] | Potency [2] | outcome [3] | max response [4] -1.7% | outcome [5] | outcome [6] | Potency [7] | Potency [10]

CC1=CC(=O)[C@H]2C[C@@H]1C2(C)C
inactive: Potency [1] | Potency [2] | outcome [3] | max response [4] -1.77% | outcome [5] | outcome [6] | Potency [7] | Potency [10] | Potency [9]

CCCC[N+](C)(CCCC)CCCC
inactive: Potency [1] | Potency [2] | outcome [3] | max response [4] -1.08% | outcome [5] | outcome [6] | Potency [7] | Potency [10] | Potency [9]

CC(C)(C)C(=O)Oc1ccc(S(=O)(=O)Nc2ccccc2C(=O)NCC(=O)O)cc1
inactive: Potency [1] | Potency [2] | outcome [3] | max response [4] 7.92% | outcome [5] | outcome [6] | Potency [7] | Potency [10] | Potency [9]

CCCCCCCC1CCCC1=O (stereo not given)
inactive: Potency [2] | outcome [3] | max response [4] 18.6% | outcome [5] | outcome [6] | Potency [7] | outcome [8] | Potency [10] | Potency [9]

CC1=NN(c2cccc(S(=O)(=O)O)c2)C(=O)C1
inactive: Potency [2] | outcome [3] | max response [4] 2.46% | outcome [5] | outcome [6] | Potency [7] | outcome [8] | Potency [10] | Potency [9]
